Measurements published in PubChem BioAssay AID624417 (National Center for Advancing Translational Sciences (NCATS), 2012).
About 6,400 (1.6%) of roughly 410,000 compounds were called active. Roughly 20% stayed inconclusive and do not appear here. Calls follow the shape of the dose curve; as a rule, active = well fitted inhibition curve with a large enough effect; inconclusive = small, poorly fitted or top-dose-only effect; inactive = no such curve, though single readings can be large or run the other way. The entries come from a sample that favours actives as a whole. Entries that show only a call come without a potency.

target: Glucagon-like peptide 1 receptor (Homo sapiens) (UniProt P43220); assay: qHTS of GLP-1 Receptor Inverse Agonists (Inhibition Mode); details: HEK293 GLP-1R CRE-luciferase, luminescence, 24 h, GLP-1R form is constitutively active; series mostly up to 38.3 µM; also: nearly all actives have a fitted effect of over 55% in size
Sequence (P43220 whole entry, looked up): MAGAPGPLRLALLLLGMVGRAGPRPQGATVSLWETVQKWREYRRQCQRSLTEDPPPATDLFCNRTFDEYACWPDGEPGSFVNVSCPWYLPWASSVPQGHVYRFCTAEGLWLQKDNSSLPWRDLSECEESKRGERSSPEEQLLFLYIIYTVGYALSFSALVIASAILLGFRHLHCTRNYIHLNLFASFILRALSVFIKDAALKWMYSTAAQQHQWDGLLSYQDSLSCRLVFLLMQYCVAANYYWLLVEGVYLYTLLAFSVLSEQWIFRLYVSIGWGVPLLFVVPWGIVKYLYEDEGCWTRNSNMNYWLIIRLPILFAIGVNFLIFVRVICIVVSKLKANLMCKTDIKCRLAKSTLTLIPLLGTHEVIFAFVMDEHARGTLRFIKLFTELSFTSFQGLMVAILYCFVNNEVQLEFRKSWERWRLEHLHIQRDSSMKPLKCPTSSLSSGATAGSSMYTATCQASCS
Summary of the method: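 Readout was luciferase luminescence, measured 12 min after detection reagent at room temperature. Beforehand, GLP-1R reporter HEK293 cells had sat 12 h, then received compounds for 24 hr at 37 deg C.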
Potency is read from the fitted curve at half-maximal effect.

Structure (SMILES) | Potency
COc1ccccc1-c1sc2ccccc2c1-c1ccc(C(C)=O)cc1 | 10 µM (active)
O=C(O)C1CCCN1c1nc(Cl)ccc1[N+](=O)[O-] (configuration not stated) | inactive
Cc1c(NC(=O)CSc2nnnn2-c2ccc(C(=O)O)cc2)c(=O)n(-c2ccccc2)n1C | inactive
COc1ccc(CNC2CCCCC2)cc1 | inactive
CCC1OC(C2CC2)CC2=C1C(=O)OC(C)(C)O2 (configuration not stated) | inactive
Cn1nc(N)c2ncc(C(Cl)(Cl)Cl)nc21 | inactive
CCN1CC(CN(C)Cc2nc(-c3ccc(Cl)cc3)no2)CC1=O (configuration not stated) | inactive
O=C(CN1CCCCCC1)Nc1ccc(Br)cc1[N+](=O)[O-] | inactive
CCN(CC)C(=O)C1=C(C)N(Cc2ccc(C(C)(C)C)cc2)C(=O)C(CC(=O)NCc2cccc3ccccc23)C1 (configuration not stated) | 11.2 µM (active)
COC(=O)c1ccc2nc(-c3ccccc3)c(Cc3ccc(OC)cc3C)n2c1 | inactive
CN1CCN(c2ccncc2S(=O)(=O)N2CCCC2)CC1 | inactive
Clc1ccccc1Nc1nc(NCc2cccs2)nc2ccsc12 | inactive
O=C(C=CC(=O)Nc1ccc(F)cc1F)Nc1ccc(F)cc1F | inactive
N#Cc1nc(N)nc(N(c2ccccc2)c2ccccc2)n1 | 12.6 µM (active)
O=C(NCc1ccc(F)cc1F)[C@@H]1CCCN1C(=O)[C@@H]1CCCN1C(=O)c1cccc(Cl)c1 | inactive
COc1cccc(NC(=O)N(C)C[C@@H]2Oc3ncc(Br)cc3C(=O)N([C@@H](C)CO)C[C@H]2C)c1 | inactive
Cc1ccc(OCC(O)CN2CCN(CC(O)COc3ccc(C)cc3Cl)CC2)c(Cl)c1 (configuration not stated) | inactive
Cc1cc(C)cc(NC(=O)CSCc2cnn(-c3ccccc3)c2-n2cccc2)c1 | inactive
COc1cccc(CN(C)C(=O)CC[C@H]2O[C@@H](n3cnc4c(NC(=O)c5ccccc5)ncnc43)[C@H](O)[C@@H]2O)c1 | inactive
O=C(NCCSCc1ccccc1)c1ccc(Cl)c(S(=O)(=O)N2CCOCC2)c1 | 11.2 µM (active)
Cc1cccc(S(=O)(=O)N(C)C[C@@H]2OCc3cnnn3CCCC(=O)N([C@H](C)CO)C[C@@H]2C)c1 | inactive
Cc1ccc(C(=O)N/C(=C/c2ccc(-c3cccc([N+](=O)[O-])c3)o2)C(=O)NCCCN(C)C)cc1 | 10 µM (active)
CC1CCCN(CC(O)COCc2ccccc2)C1 (configuration not stated) | inactive
Cc1cc(C)c(NC(=O)C[N+](C)(C)CC(O)COc2cccc3ccccc23)c(C)c1 (configuration not stated) | inactive
O=C(CN1CCN(c2ccccc2)CC1)Nc1ccc(F)cc1 | inactive
COc1cccc(-c2cc3nc(NCc4ccccc4OC)n(C)c(=O)c3s2)c1 | inactive
COc1ccc(-c2nn(-c3ccccc3)cc2/C=C\C(=O)Nc2ccc(C(=O)O)cc2)cc1 | inactive
